Assay outcomes: PubChem BioAssay, National Center for Advancing Translational Sciences (NCATS)
The sample as a whole holds a higher share of hits than the screen did.
LmPK inhibitor – blocks Leishmania mexicana pyruvate kinase activity | Q27686 | purified LmPK, Kinase-Glo ATP luminescence, 1 h | Potency, µM (highest dose often 57.5 µM), for the others: at the top dose activity change, negative = inhibition, hits mostly inhibitors | 290,000 compounds, 0.37% hits; also: potency is read from the fitted curve at half-maximal effect; % is scaled to controls: 0 for no effect and ±100 for the full control effect
Target sequence (Q27686 whole entry, looked up): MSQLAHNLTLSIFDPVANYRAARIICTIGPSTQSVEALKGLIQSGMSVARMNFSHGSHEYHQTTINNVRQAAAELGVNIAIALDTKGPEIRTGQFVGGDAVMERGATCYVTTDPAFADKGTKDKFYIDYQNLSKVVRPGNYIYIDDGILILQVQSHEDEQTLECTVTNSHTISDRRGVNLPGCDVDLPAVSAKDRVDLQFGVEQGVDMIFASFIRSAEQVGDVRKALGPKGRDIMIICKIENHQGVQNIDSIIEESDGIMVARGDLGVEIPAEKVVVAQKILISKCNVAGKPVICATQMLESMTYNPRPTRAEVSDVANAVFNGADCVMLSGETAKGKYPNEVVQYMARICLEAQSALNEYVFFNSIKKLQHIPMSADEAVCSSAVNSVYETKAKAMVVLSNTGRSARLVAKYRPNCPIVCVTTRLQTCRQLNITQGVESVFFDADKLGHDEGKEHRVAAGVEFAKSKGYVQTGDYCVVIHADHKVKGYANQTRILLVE
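Screened at intermediate enzyme activity to detect both inhibitors and activators: LmPK at 0.1 nM, with a 0.5 nM enzyme column as activation reference. PEP 0.5 mM, ADP 0.1 mM; ATP detected by luminescence after 1 h.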
FBPA Giardia inh – blocks Giardia fructose-bisphosphate aldolase activity; purified Giardia FBPA; 290,000 compounds, 0.71% hits; Potency, µM (series often up to 59.6 µM), without a hit: at the highest dose activity, negative = inhibition, hits mostly inhibitors; also: potency is read from the fitted curve at half-maximal effect; % is scaled to controls: 0 for no effect and ±100 for the full control effect; nearly all actives have a fitted effect of over 55% in size
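Giardia FBPA (40 nM reagent) was preincubated 10 min at RT with compound (up to 57.5 uM final), then substrate plus GAPDH/TPI/NAD/arsenate coupling system with diaphorase/resazurin was added; resorufin fluorescence (525/598 nm) was read after 20 min.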
TbPYK inhibitor – blocks Trypanosoma brucei pyruvate kinase; TbPYK enzyme, Kinase-Glo Plus ATP luminescence, 45 min; AID 624173; Potency, µM (series often up to 76.8 µM), for inactives: top-dose activity, negative = inhibition, hits mostly inhibitors; 410,000 compounds, 0.12% hits; Q57TT1; also: potency is read from the fitted curve at half-maximal effect; % is scaled to controls: 0 for no effect and ±100 for the full control effect; nearly all actives have a fitted effect of over 50% in size
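Luminescent Kinase-Glo Plus end-point after 45 min room-temperature reaction of T. brucei pyruvate kinase started with 130 uM ADP (final). Buffer TEA 50 mM pH 7.2 with KCl, MgCl2, BSA, Tween-20; titration-based qHTS with fitted concentration-effect curves.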
Sm TGR inh – blocks Schistosoma mansoni thioredoxin glutathione reductase; AID 485364; Q962Y6; Potency, µM (series often up to 114 µM), without a hit: top-dose activity change, negative = inhibition, actives largely listed as inhibitors; 360,000 compounds, 3% hits; purified TGR, DTNB reduction, TNB absorbance 405 nm; also: potency is read from the fitted curve at half-maximal effect; % is scaled to controls: 0 for no effect and ±100 for the full control effect; nearly all actives have a fitted effect of over 60% in size
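TGR 20 nM + NADPH 100 uM (dispensed conc.), cpd preinc 15 min RT; start with NADPH (500 uM addition) then DTNB (15 mM addition). Kinetic TNB absorbance, 405 nm filter. Four-parameter Hill fit across titration.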
Shiga toxin inh – inhibitors of Shiga toxin in Vero cells; 290,000 compounds, 9.2% hits; Vero cells, Shiga toxin protein synthesis inhibition reporter; inhibition, % at 38.7 µM; AID 2315; in the data active = inhibition mostly above about 28%, no sharp cut-off; inactive = mostly below about 43%; also: 0% is about no effect
CHX counter – counter-screen hit for Shiga toxin inhibitors, cycloheximide; cell reporter, cycloheximide protein synthesis inhibition counterscreen; 300,000 compounds, 12% hits; max response, %; in the data active = max response mostly above about 13%, no sharp cut-off; inactive = mostly below about 14%; also: read at 38.3 µM for the half of the compounds with a filed dose; 0% is about no effect
The depositor's hits bear a star; [ ] = remark or other dose. Unless noted, calls follow the shape of the dose curve; as a rule, active = well fitted curve in the direction sought with a large enough effect; inconclusive = small, poorly fitted or top-dose-only effect, or another doubt; inactive = no such curve, though single readings can be large; an effect the other way counts as inactive or inconclusive.

Screening CC(C)c1ccc(Nc2nc(Cl)nc(NCCO)n2)cc1 returned LmPK inhibitor -7%, FBPA Giardia inh 0%, TbPYK inhibitor 0%, Sm TGR inh 1%, Shiga toxin inh 21 and CHX counter 12*.
C/C(=N\NC(=O)c1cc(C)[nH]n1)c1cccs1 was read as LmPK inhibitor -23%, FBPA Giardia inh 3%, TbPYK inhibitor 0%, Sm TGR inh 6%, Shiga toxin inh 59* and CHX counter 12.
`COc1ccc(C)cc1NC(=O)C(Sc1nnc(Nc2ccccc2F)s1)c1ccccc1` (centres undefined) gave LmPK inhibitor 3%, FBPA Giardia inh 0%, TbPYK inhibitor 2%, Sm TGR inh -1%, Shiga toxin inh -6 and CHX counter 11*.
`COc1ccc(-c2ccccc2)cc1NCc1ccccc1C` gave LmPK inhibitor -4%, FBPA Giardia inh -20%, TbPYK inhibitor -4%, Sm TGR inh -18%, Shiga toxin inh 46 and CHX counter 44*.
For CS(=O)(=O)NNC(=O)c1cc2cc3ccccc3nc2s1 the results were LmPK inhibitor -1%, FBPA Giardia inh -4%, TbPYK inhibitor -16%, Sm TGR inh -3%, Shiga toxin inh 53* and CHX counter 22.
O=C(NCc1cccs1)c1ccc2c(c1)sc1nc(-c3ccccc3)cn12 was read as TbPYK inhibitor 3% and Sm TGR inh 1%.
Screening COc1ccc(-c2cc(C(=O)N3CCc4ccccc4C3)no2)cc1 returned LmPK inhibitor -1%, FBPA Giardia inh -1%, TbPYK inhibitor -1%, Sm TGR inh 12%, Shiga toxin inh 88* and CHX counter 28*.
For Cc1cccc(NC(=O)C2C3C=CC(O3)C2C(=O)O)c1 (centres undefined) the results were LmPK inhibitor 2%, FBPA Giardia inh -4%, Sm TGR inh 11µM*, Shiga toxin inh 28 and CHX counter -2.
`Cc1cc(N2C(=O)C(O)=C(C(=O)c3cc4ccccc4o3)C2c2ccc(Br)cc2)no1` (centres undefined) gave LmPK inhibitor 7%, TbPYK inhibitor 5%, Sm TGR inh -34%, Shiga toxin inh 23 and CHX counter 42*.
For Cc1c(C(=O)N2CCC(C)CC2)c(S(=O)(=O)N2CCN(c3cccc(Cl)c3)CC2)c(C)n1C the results were TbPYK inhibitor 2% and Sm TGR inh 0%.
Screening CCC(C)(C)C1CCC2(CC1)NC(=O)N(CC(=O)NC(C)CCc1ccccc1)C2=O (centres undefined) returned TbPYK inhibitor -4% and Sm TGR inh -1%.
For Cc1nn(-c2ccccc2)c(C)c1/C=N/N1CCN(c2ccccn2)CC1 the results were LmPK inhibitor -10%, FBPA Giardia inh 1%, TbPYK inhibitor 7%, Sm TGR inh 18%, Shiga toxin inh 12 and CHX counter 4.
Screening O=C1C[C@@H](O)[C@@H](O)[C@H]2[C@@H]3C(=O)N(C[C@@H]4CCCO4)C(=O)[C@@H]3CC[C@H]12 returned FBPA Giardia inh 2%[12.9 µM].
For CN1C(=O)C(=O)N(CC(=O)N2CCc3ccccc32)C1=O the results were LmPK inhibitor 17%, FBPA Giardia inh -1%, TbPYK inhibitor -6%, Sm TGR inh -1%, Shiga toxin inh 44 and CHX counter 6.
CCOCC(=O)N1CCc2ccccc21 was read as LmPK inhibitor -8%, FBPA Giardia inh 2%, TbPYK inhibitor -15%, Sm TGR inh -30%, Shiga toxin inh 17 and CHX counter 1.
Screening O=C(Cn1ncc2c3ccccc3n(Cc3ccccc3)c2c1=O)N1CCC2(CC1)OCCO2 returned LmPK inhibitor 2%, FBPA Giardia inh -9%, Sm TGR inh -13%, Shiga toxin inh 30 and CHX counter 29*.
For Cc1ccc(C=Cc2ccccn2)cc1 the results were TbPYK inhibitor -14%.
Screening COc1ccc(C(C)=O)cc1COC(=O)c1cccnc1SC returned LmPK inhibitor 6%, FBPA Giardia inh -1%, TbPYK inhibitor -2%, Sm TGR inh 3.2µM*, Shiga toxin inh 8 and CHX counter 1.
For O=C(NCCc1c[nH]c2ccccc12)C(=O)NCC1OCCCN1S(=O)(=O)c1ccccc1 (centres undefined) the results were LmPK inhibitor 1%, FBPA Giardia inh -2%, TbPYK inhibitor -8%, Sm TGR inh 0%, Shiga toxin inh 4 and CHX counter -1.
For CCN(Cc1cnn(C)c1)C(=O)c1ccc2nc(Cc3ccccc3F)oc2c1 the results were TbPYK inhibitor 6%.
For O=C1OC(Cc2ccccn2)C(=O)C1=C1SCCS1 (centres undefined) the results were LmPK inhibitor 0%, FBPA Giardia inh -4%, TbPYK inhibitor 6%, Sm TGR inh -4%, Shiga toxin inh active and CHX counter 29*.
Screening COc1cc(Cl)cc(/C=C/c2ccc3cccc(O)c3n2)c1OC returned LmPK inhibitor 7%, FBPA Giardia inh 30%, TbPYK inhibitor -6%, Sm TGR inh -9%, Shiga toxin inh 11 and CHX counter 6.
O=C(/C=C/Nc1ccccc1)c1ccc(Oc2ncccn2)cc1 was read as LmPK inhibitor -21%, FBPA Giardia inh 1%, TbPYK inhibitor 2%, Sm TGR inh 8%, Shiga toxin inh 109* and CHX counter 24*.
CSc1nc(N)c(N=Nc2ccc([As](=O)(O)O)cc2)c(=O)[nH]1 was read as LmPK inhibitor 0%, FBPA Giardia inh -22%, TbPYK inhibitor -29%, Sm TGR inh 0.32µM*, Shiga toxin inh -14 and CHX counter -1.
Screening COC(=O)c1ccc(NC(=O)C2C3CCC(C3)C2C(=O)O)cc1 (centres undefined) returned LmPK inhibitor -1%, FBPA Giardia inh 16%, TbPYK inhibitor -8%, Sm TGR inh -30%, Shiga toxin inh 12 and CHX counter 4.
C/C(CCN1CCCCc2nc(C)c(C)cc21)=N\OC[C@@H](O)COCc1ccco1 was read as FBPA Giardia inh -1%[12.9 µM].
For CCOc1ccc(-c2cc(NC(=O)c3ccccc3)c(C(=O)OC)s2)cc1 the results were TbPYK inhibitor 2% and Sm TGR inh -2%.
For O=C1C(Cl)=C(NCCCN2CCOCC2)C(=O)c2ccccc21 the results were TbPYK inhibitor -4%.
COc1ccc(-c2oc3ncn4nc(-c5ccccc5OC)nc4c3c2-c2ccc(OC)cc2)cc1 was read as TbPYK inhibitor 1% and Sm TGR inh -10%.
For COc1ccccc1CCNC(=O)C(=O)NCC(c1ccco1)S(=O)(=O)c1ccc(C)cc1 (centres undefined) the results were TbPYK inhibitor 3% and Sm TGR inh 14µM*.
